BoNT F protease: BoNT F light chain protease inhibition; AID 588497; inhibition, % at 10 µM; 360,000 tested, 0.22% active; Multiplex microsphere protease cleavage assay, flow cytometry; in the data active means inhibition above about 35%, passing the limit was not always enough; further: plate controls were buffer without enzyme for full effect and enzyme alone for no effect
BoNT A protease: blocks Botulinum neurotoxin A light chain protease; multiplex microsphere protease substrate cleavage, flow cytometry; inhibition, % at 10 µM; 360,000 tested, 0.17% active; AID 588499; further: plate controls were buffer without enzyme for full effect and enzyme alone for no effect
3CLpro inhibitor: SARS-CoV 3CLpro protease inhibition; 290,000 tested, 0.14% active; inhibition, % at 6 µM; recombinant SARS-CoV 3CLpro, quenched FRET peptide cleavage; AID 1706; P0C6X7; in the data active means inhibition above about 12%
Anthrax LF prot: blocks Bacillus anthracis lethal factor protease | 360,000 tested, 0.12% active | inhibition, % at 10 µM | multiplex microsphere protease cleavage assay, LF | P15917; further: plate controls were buffer without enzyme for full effect and enzyme alone for no effect
Target sequence (P15917 whole entry, looked up): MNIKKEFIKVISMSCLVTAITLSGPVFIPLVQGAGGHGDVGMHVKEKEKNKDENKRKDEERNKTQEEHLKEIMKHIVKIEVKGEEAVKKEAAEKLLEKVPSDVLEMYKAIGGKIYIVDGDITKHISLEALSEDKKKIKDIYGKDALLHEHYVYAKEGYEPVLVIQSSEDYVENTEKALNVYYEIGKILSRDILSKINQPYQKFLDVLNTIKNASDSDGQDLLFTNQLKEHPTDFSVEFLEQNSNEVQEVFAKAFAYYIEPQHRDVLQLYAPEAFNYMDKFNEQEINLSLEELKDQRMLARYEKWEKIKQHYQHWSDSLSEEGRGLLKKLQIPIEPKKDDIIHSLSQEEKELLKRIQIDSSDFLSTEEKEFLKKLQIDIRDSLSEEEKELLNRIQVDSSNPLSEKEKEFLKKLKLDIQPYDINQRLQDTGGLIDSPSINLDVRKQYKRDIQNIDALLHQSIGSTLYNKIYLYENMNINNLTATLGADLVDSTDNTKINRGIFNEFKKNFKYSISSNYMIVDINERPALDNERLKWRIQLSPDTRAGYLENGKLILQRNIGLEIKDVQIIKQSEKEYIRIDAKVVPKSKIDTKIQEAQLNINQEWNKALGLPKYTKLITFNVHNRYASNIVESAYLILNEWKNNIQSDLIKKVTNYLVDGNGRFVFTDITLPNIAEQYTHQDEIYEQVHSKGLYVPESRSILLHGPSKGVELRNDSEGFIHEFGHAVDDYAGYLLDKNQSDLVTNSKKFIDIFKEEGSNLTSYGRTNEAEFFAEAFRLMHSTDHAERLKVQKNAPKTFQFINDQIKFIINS
CCHF vOTU inh: blocks the CCHF virus ovarian tumor domain protease | inhibition, % at 11.5 µM | 370,000 tested, 0.55% active | AID 651958 | CCHFV vOTU protease, Pep-AMC fluorescence; in the data active means inhibition above about 30%; further: 0% = vehicle wells with enzyme and 100% = no enzyme wells
Autofluor counter: flagged as autofluorescent in microsphere protease counterscreen | 360,000 tested, 3.1% active | AID 624483 | compound autofluorescence counterscreen, microsphere flow cytometry; stronger effect = higher value | fluorescence intensity (concentration not given with the values); in the data active means fluorescence intensity above about 16000
BoNT-A LC CP1: BoNT/A light chain protease inhibition | shares compounds with BoNT F protease | multiplex microsphere protease assay, flow cytometry | inhibition, % at 10 µM | 720 tested, 3% active; in the data active means inhibition above about 32%
BoNT-F LC CP1: blocks botulinum neurotoxin F light chain protease; multiplex microsphere protease cleavage assay, flow cytometry; AID 602140; inhibition, % at 10 µM; 720 tested, under 10 active; shares compounds with BoNT F protease; call rule not given here
LF protease CP1: Bacillus anthracis lethal factor protease inhibition. inhibition, % at 10 µM. multiplex microsphere protease cleavage assay, LF. shares compounds with BoNT F protease. AID 602142. 720 tested, under 10 active; call rule not given here
Active calls of the source: *; ? = inconclusive; nt = no result shown. Most compounds without a hit are left out; they make up all but 3.9% or so of the library. Unless noted, no stated cut-off is given here; in the data, active means inhibition above about 30%; inconclusive means no clear call, values can overlap the other calls; inactive means below that.

SMILES	BoNT F protease	BoNT A protease	3CLpro inhibitor	Anthrax LF prot	CCHF vOTU inh	Autofluor counter	BoNT-A LC CP1	BoNT-F LC CP1	LF protease CP1
COc1ccccc1Cn1c(C)nc2ccccc21	39*	1	0	-12	-18	4417	-1	-2	-1
O=C(NCc1ccco1)c1ccc(S(=O)(=O)c2cccc(S(=O)(=O)N3CCOCC3)c2)cc1	38*	23	3	6	-3	7881	1	-2	-2
CC(=O)NC(CC(=O)NNC(=O)c1cccs1)c1ccccc1 (stereo not drawn)	-12	3	nt	-1	-11	3736	nt	nt	nt
O=C(Cc1ccc(Cl)cc1)Nc1cccnc1Cl	2	0	nt	-3	5	3426	nt	nt	nt
O=C(O)C1Nc2c(C(F)(F)F)ccc(Cl)c2C2C=CCC12 (stereo not drawn)	-19	-4	1	40*	-6	3213	1	-3	-6
COc1ccc(CC2(CO)CCN(S(=O)(=O)c3sccc3C)CC2)cc1	38*	6	3	-6	-5	4205	1	-7	1
COc1cccc(C2CC(c3ccccc3)=NN2S(=O)(=O)c2ccc(C)cc2)c1OC (stereo not drawn)	55*	39*	7	32*	-7	32220*	14	-4	-8
COc1ccc(C)cc1S(=O)(=O)NCCC1=CCCCC1	-3	1	-2	2	-6	10623	nt	nt	nt
COc1ccc(C(=O)NCCn2ccc3ccccc32)c(OC)c1	-1	9	-1	14	4	10678	0	0	6
CCc1ccc(-c2cc(C(F)(F)F)n3nc(C(=O)Nc4cnn(Cc5ccc(C)cc5)c4)cc3n2)s1	3	7	2	0	nt	11288	3	5	3
COc1ccc(S(=O)(=O)N2CCOCC2)cc1NC(=O)COc1ccc2ccc(=O)oc2c1	0	0	nt	12	9	2901	nt	nt	nt
O=S(=O)(Nc1cccc(S(=O)(=O)N2CCCC2)c1)c1ccc(Cl)cc1	-6	1	nt	-2	22	5187	nt	nt	nt
COc1ccccc1-c1nc2cc3ccccc3cc2nc1-c1ccccc1	10	48*	-5	19	7	2643	14	3	14
Cc1ccc(-n2cccc2/C=C2\C(=N)N3N=C(c4ccco4)SC3=NC2=O)cc1	6	0	7	-2	-15	2721	nt	nt	nt
N#CC1=C(c2ccc(-c3ccccc3)cc2)COC1=O	6	0	0	-12	-1	4379	nt	nt	nt
CCC(=O)N1CCc2cc(-c3csc(NC(=O)c4ccco4)n3)ccc21	35*	-2	-8	-10	-34	3917	2	5	-1
Cc1nc(-c2ccccc2)sc1-c1n[nH]c(=S)n1C	54*	30*	-4	24	-2	?	0	-4	-3
COc1ccc(S(=O)(=O)N2CCCCCC2)cc1N(C)S(=O)(=O)c1ccc(Cl)cc1	37*	2	0	2	-5	5279	0	-5	-4
Cc1nn(C)c(C)c1NC(=O)c1cc2nc(-c3ccco3)cc(C(F)(F)F)n2n1	-1	0	3	-4	-2	3882	0	0	4
Cc1ccc(C(O)P(=O)(OCc2ccccc2)c2ccc(N(C)C)cc2)cc1 (stereo not drawn)	?	-6	0	-1	-1	3442	nt	nt	nt
CCOCC(=O)Nc1nc2ccc(C)cc2s1	1	-1	-1	-1	16	2953	nt	nt	nt
CC(C)C[C@H](N)c1cn([C@@H](CCCCN)C(=O)N2CCNCC2)nn1	-2	0	-2	-1	15	2860	nt	nt	nt
Cc1cccc(N(C)S(=O)(=O)c2ccc3c(c2)NC(=O)CC(=O)N3)c1	0	0	-10	3	-7	4510	nt	nt	nt
COCOCCn1cc(CN2CCS(=O)(=O)N(Cc3ccc(-c4cccc(CO)c4)cc3)C(C(C)C)C2=O)nn1 (stereo not drawn)	-6	-1	nt	-4	1	2975	nt	nt	nt
COCCCNCCCCOc1ccc(Br)cc1C	36*	5	7	-1	0	2506	5	-10	-2
COc1ccc(-n2cc(CNCCCn3ccnc3)c(-c3cccc(F)c3)n2)cc1	37*	4	3	-2	6	2583	-1	-15	-4
